Assays:
Assay in all cases: relative induction of RFP reporter vs primary effector (background-corrected); higher = stronger activation of the biosensor
Settings in all cases: inducer concentration 5 mM; 6 h; Cupriavidus necator H16; minimal medium + 0.4% gluconate
[1] = test system: AcoR/P_H16_RS19445 acetoin biosensor (pEH052)
Description: (§1)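 C. necator H16 strains, each carrying one of 21 transcription factor/inducible promoter–mRFP biosensor plasmids, were grown in minimal medium in 96-well plates (robotic platform). Each was exposed to 46 structurally or metabolically related compounds at 5 mM at 30 °C. OD-normalised RFP fluorescence was read 6 h later and expressed as relative induction (%) = 100 × (FL compound − FL uninduced)/(FL primary inducer − FL uninduced); mean of n=4.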

[2] = test system: AraC/P_araBAD L-arabinose biosensor (pEH176)
Description: as §1

[3] = test system: BenM/P_H16_RS09790 benzoate biosensor (pEH148)
Description: as §1

[4] = test system: FdsR/P_H16_RS03165 formate biosensor (pEH134)
Description: as §1

[5] = test system: GabR/P_H16_RS23655 GABA biosensor (pEH256)
Description: as §1

[6] = test system: HpdR/P_H16_RS18295 3-hydroxypropanoate biosensor (pEH010)
Description: as §1

[7] = test system: KynR/P_H16_RS14030 L-kynurenine biosensor (pEH136)
Description: as §1

[8] = test system: NahR/P_H16_RS08125 salicylate biosensor (pEH042)
Description: as §1

[9] = test system: OapR/P_H16_RS01330 beta-alanine biosensor (pEH147)
Description: as §1

[10] = test system: PcaQ/P_H16_RS30145 3,4-dihydroxybenzoate biosensor (pEH161)
Description: as §1

[11] = test system: PhgR/P_H16_RS05530 phenylglyoxylate biosensor (pEH155)
Description: as §1

[12] = test system: PhhR/P_H16_RS18365 L-phenylalanine biosensor (pEH137)
Description: as §1

[13] = test system: SauR/P_H16_RS13695 sulfonatoacetate biosensor (pEH157)
Description: as §1

[14] = test system: TtdR/P_H16_RS10665 tartrate biosensor (pEH083)
Description: as §1

[15] = test system: XdhR/P_H16_RS05055 xanthine biosensor (pEH154)
Description: as §1

[16] = test system: heterologous inducible system pEH002 (rhamnose/acrylate/cumate/itaconate set)
Description: as §1

[17] = test system: heterologous inducible system pEH020 (rhamnose/acrylate/cumate/itaconate set)
Description: as §1

[18] = test system: heterologous inducible system pEH040 (rhamnose/acrylate/cumate/itaconate set)
Description: as §1

[19] = test system: heterologous inducible system pEH086 (rhamnose/acrylate/cumate/itaconate set)
Description: as §1

[20] = test system: BadR/P_H16_RS27200 cyclohexanecarboxylate biosensor (pEH159)
Description: as §1
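Note: RFP excited at 585 nm with emission read at 620 nm, culture medium blanks subtracted from fluorescence and absorbance prior to normalisation.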

| Compound | relative induction of RFP reporter [1] | relative induction of RFP reporter [2] | relative induction of RFP reporter [3] | relative induction of RFP reporter [4] | relative induction of RFP reporter [5] | relative induction of RFP reporter [6] | relative induction of RFP reporter [7] | relative induction of RFP reporter [8] | relative induction of RFP reporter [9] | relative induction of RFP reporter [10] | relative induction of RFP reporter [11] | relative induction of RFP reporter [12] | relative induction of RFP reporter [13] | relative induction of RFP reporter [14] | relative induction of RFP reporter [15] | relative induction of RFP reporter [16] | relative induction of RFP reporter [17] | relative induction of RFP reporter [18] | relative induction of RFP reporter [19] | relative induction of RFP reporter [20] |
| --- | --- | --- | --- | --- | --- | --- | --- | --- | --- | --- | --- | --- | --- | --- | --- | --- | --- | --- | --- | --- |
| NC(C(=O)O)c1ccccc1 (racemic) [D,L-2-phenylglycine] | 2.41% | -0.0373% | 0.0272% | 5.96% | -1.88% | 0.893% | -0.416% | 0.0395% | 0.858% | 0.145% | 1.69% | -0.209% | -0.00851% | 0.176% | 0.377% | 0.012% | 3.29% | 0.705% | 0.876% |  |
| O=C(O)CC(=O)C(=O)O [oxaloacetate] | 0.0874% | -0.00919% | -0.0305% | 2.96% | -0.991% | 0.0505% | -0.384% | 0.0244% | 0.302% | -0.0492% | -0.502% | -0.153% | 0.016% | -0.0827% | -0.199% | 0.0189% | -0.323% | -0.91% | -0.0639% |  |
| Oc1ccccc1O [catechol] | 1.82% | -0.00935% | 9.72% | -2.57% | 3.82% | 0.415% | 0.704% | 0.0978% | -1.89% | 0.794% | 0.769% | -0.0234% | 0.114% | 2.09% | 0.259% | 0.0302% | -0.684% | 4.75% | -0.178% |  |
| O=C(O)/C=C/C(=O)O [fumarate] | -1.09% | 0.0135% | 0.214% | 12.2% | -0.753% | 0.112% | -0.13% | -0.00283% | 0.456% | 0.0475% | -0.207% | 0.00492% | 0.00629% | 0.78% | 0.739% | 0.00534% | -0.346% | -1.36% | 0.533% |  |
| O=C(O)c1ccc(O)cc1 [4-hydroxybenzoate] | 0.234% | -0.0125% | -0.00462% | 1.94% | -0.622% | 0.357% | -0.184% | 0.159% | -0.798% | 212% | -0.153% | -0.483% | -0.0101% | 0.895% | -0.191% | 0.0183% | -0.27% | -0.0264% | 0.318% |  |
| Cn1cnc2c1c(=O)[nH]c(=O)n2C [theobromine] | 0.603% | 0.0327% | 0.0104% | 3.33% | -2.07% | 0.0941% | 1.51% | 0.0192% | 0.977% | -0.0479% | 0.316% | 1.05% | -0.00533% | 0.646% | 0.45% | 0.0324% | -0.957% | 0.453% | 0.597% |  |
| O=C(O)C1CCCC1 [cyclopentane-1-carboxylate] | 9.44% | 0.014% | 0.298% | -2.26% | -1.83% | -0.057% | 0.335% | -0.00226% | 3.18% | -0.184% | -0.24% | -0.439% | 0.584% | 1.99% | 0.428% | -0.0145% | 0.409% | 7.83% | 0.259% |  |
| O=c1[nH]cnc2nc[nH]c12 [hypoxanthine] | -1.99% | 0.0138% | -0.0181% | -4.61% | -0.0294% | 0.126% | -0.263% | 0.0182% | 1.08% | -0.186% | 0.109% | -0.204% | 0.0689% | 0.797% | 166% | 0.00894% | -1.8% | -0.718% | 0.0665% |  |
| O=C(O)CNC(=O)c1ccccc1 [N-benzoylglycine] | -2.37% | -0.0115% | 21.2% | 40.1% | -0.301% | -0.376% | 0.0257% | 0.0182% | -1.12% | -0.215% | -0.146% | -0.604% | -0.018% | -0.285% | -0.852% | -0.00397% | -2.44% | -1.84% | -0.117% |  |
| Oc1ccc(O)cc1 [hydroquinone] | 4.27% | 0.188% | 0.0575% | 11.3% | 8.11% | 1.65% | 1.53% | 0.108% | 0.00669% | 0.229% | 1.56% | 2.24% | 0.207% | 1.2% | 0.708% | 0.0465% | -0.0999% | 2.73% | 0.735% | 4.02% |
| NCCc1ccc(O)c(O)c1 [dopamine] | 0.498% | -0.00264% | 0.0224% | 2.79% | 0.204% | 0.166% | 0.568% | 0.0188% | 0.108% | 0.356% | 0.249% | 0.138% | 0.18% | 1.41% | 0.0292% | 0.0361% | 0.433% | 1.22% | 0.396% |  |
| N[C@@H](Cc1c[nH]c2ccccc12)C(=O)O [L-tryptophan] | -1.3% | 0.00791% | -0.0226% | 34.8% | -1.31% | -0.00554% | 65.7% | 0.00282% | -0.39% | -0.161% | -0.235% | 1.21% | 0.0508% | -0.293% | -0.684% | 0.00955% | -1.17% | -1.03% | -0.228% |  |
| Oc1ccccc1 [phenol] | -1.65% | -0.0137% | -0.0189% | -3.17% | -2.32% | -0.39% | -0.287% | 0.011% | -1.38% | -0.0887% | -0.147% | -0.522% | 0.0243% | 0.576% | -0.78% | -0.0073% | -2.66% | -1.14% | -0.575% | -0.423% |
| Cn1c(=O)c2c(ncn2C)n(C)c1=O [caffeine] | 3.23% | 0.0778% | 0.0418% | 5.81% | -0.00438% | 0.0271% | 1.64% | 0.0392% | 0.545% | 0.0177% | -0.541% | 1.57% | 0.0139% | 0.808% | 0.33% | 0.0111% | -0.176% | 1.6% | 0.797% |  |
| NCC(=O)O [glycine] | -0.038% | -0.0181% | 0.0164% | -5.21% | 0.401% | -0.178% | 0.211% | 0.0163% | -0.454% | 0.00408% | -0.415% | -0.384% | 0.0965% | 0.812% | -0.0501% | 0.0153% | -0.252% | 0.354% | 0.274% | -0.419% |

Reference: the supplement of paper PMC7057948, “A genome-wide approach for identification and characterisation of metabolite-inducible systems” (Nature Communications, 2020)
